Results reported in the supplement of paper PMC10933113.
Structures can show the parent of a compound that is named as a salt. ± gives the uncertainty stated by the source.

System: THP-1
Test: CD54 surface expression induction over DMSO control (% over DMSO); higher = stronger dendritic cell activation
Details: exposure time: 24 h
Description: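 hCLAT-like CD54 and CD86 surface expression on THP1 cells after 24 h exposure at a single concentration (highest non-cytotoxic concentration, or 100-200 µM if not cytotoxic). Flow cytometry (iQue) was run on 5,000 live cells.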

SMILES	CD54 surface expression induction
O=C(N/N=C/c1ccccc1O)c1ccncc1 [Salinazid] (10 µM)	17.1 ± 8.6
Sc1nc2ccccc2s1 [2-Mercaptobenzothiazole] (100 µM)	-13.7 ± 14
O=C(O)c1cc(O)c2ccccc2c1O [1,4-dihydroxy-2-naphthoic acid*] (10 µM)	374 ± 47
C=C1CC[C@H](O)C/C1=C/C=C1\CCC[C@]2(C)[C@@H]([C@H](C)/C=C/[C@H](C)C(C)C)CC[C@@H]12 [Ergocalciferol*] (100 µM)	108 ± 7.2
Oc1ccc(/C=C/c2cc(O)cc(O)c2)cc1 [Resveratrol] (100 µM)	1.74 ± 6.8
c1ccc(SCCSc2ccccc2)cc1 [1,2-Bis(phenylthio)ethane] (100 µM)	-6.44 ± 3
Cc1c2ccccc2c(C)c2c1ccc1ccccc12 [7,12-Dimethylbenzanthracene] (10 µM)	-22 ± 12
Cc1ccc(N)cc1O [5-Amino-2-methylphenol] (200 µM)	34.1 ± 7.2
C/C=C1\C(=O)C[C@H]2[C@@H]3CCC4=CC(=O)CC[C@]4(C)[C@H]3CC[C@]12C [Guggulsterone Z] (100 µM)	-3.76 ± 3.3
C/C=C/C=C/C=O [2,4-Hexadienal] (200 µM)	9.31 ± 6.7
CCCCCCCCCCCCN(CCO)CCO [Lauryldiethanolamine] (10 µM)	-10.1 ± 4.7
[Cl][Bi]([Cl])([c]1ccccc1)([c]1ccccc1)[c]1ccccc1 [Triphenylbismuthine dichloride] (10 µM)	15.8 ± 5
Nc1ccc2cc3ccccc3cc2c1 [2-Aminoanthracene] (200 µM)	-52.5 ± 1.6
Clc1ccc2c(c1)Nc1ccccc1S2 [2-Chlorophenothiazine] (100 µM)	-15.3 ± 22
O=C(OCc1ccccc1)c1ccc(O)cc1 [Benzylparaben] (100 µM)	-6.45 ± 0.19
Clc1nc(C(Cl)(Cl)Cl)c(Cl)c(Cl)c1Cl [2,3,4,5-Tetrachloro-6-(trichloromethyl)pyridine] (10 µM)	-4.98 ± 3.6
Nc1cc(-c2ccncc2)c[nH]c1=O [Amrinone] (100 µM)	-1.65 ± 0.59
Cc1cccc(N(C)C(=S)Oc2ccc3c(c2)C2CCC3C2)c1 (stereo not given) [Tolciclate] (100 µM)	1.18 ± 1.2
NC(=S)NC(N)=S [2,4-Dithiobiuret] (200 µM)	15.9 ± 2.6
CN(C)c1ccc(C(=C2C=CC(=[N+](C)C)C=C2)c2ccccc2)cc1 [Malachite green oxalate*] (10 µM)	132 ± 20

SMILES	CD54 surface expression induction
NC(=O)N/N=C/c1ccc([N+](=O)[O-])o1 [Nitrofurazone] (200 µM)	15.9 ± 5.6
CC(C)(C)c1cc(O)ccc1O [tert-Butylhydroquinone] (100 µM)	48.9 ± 12
O=c1n(CC2CO2)c(=O)n(CC2CO2)c(=O)n1CC1CO1 (stereo not given) [Triglycidyl isocyanurate] (10 µM)	4 ± 1.7
O=C(/C=C/C=C/c1ccc2c(c1)OCO2)N1CCCCC1 [Piperine] (100 µM)	0.08 ± 0.77
COc1ccc2cc(CCC(C)=O)ccc2c1 [Nabumetone] (100 µM)	-12.2 ± 1.2
CCCCCCCCCCC=CC1CC(=O)OC1=O (stereo not given) [3-(Dodecenyl)dihydro-2,5-furandione] (200 µM)	16 ± 37
CC(O)C#CC(C)O (stereo not given) [Hex-3-yne-2,5-diol] (10 µM)	6.05 ± 3.8
COc1cccc2c1C(=O)c1c(O)c3c(c(O)c1C2=O)C[C@@](O)(C(=O)CO)C[C@@H]3O[C@H]1C[C@H](N)[C@H](O[C@@H]2CCCCO2)[C@H](C)O1 [Pirarubicin*] (10 µM)	263 ± 46
C=C(C)C(=O)Nc1ccc(Cl)c(Cl)c1 [Chloranocryl] (100 µM)	0.25 ± 0.41
CC(C)c1ccc2oc3nc(N)c(C(=O)O)cc3c(=O)c2c1 [Amlexanox] (100 µM)	-5.95 ± 2.7
O=C1c2cccc(O)c2C(=O)c2c(O)cccc21 [Danthron] (100 µM)	16.5 ± 0.49
Clc1ccc(C(Cn2ccnc2)OCc2c(Cl)cccc2Cl)c(Cl)c1 (stereo not given) [Isoconazole] (100 µM)	56.6 ± 9.5
O=c1[nH]sc2cc(Cl)ccc12 [Ticlatone] (10 µM)	-4.79 ± 7.2
CC[C@@]1(O)C(=O)OCc2c1cc1n(c2=O)Cc2c-1nc1ccccc1c2/C=N/OC(C)(C)C [Gimatecan] (10 µM)	-15.7 ± 5
O=c1cc(-c2ccccc2)oc2cc(O)cc(O)c12 [Chrysin] (100 µM)	18.9 ± 1.4
CC(C)c1ccc2cc(C(C)C)ccc2c1 [2,6-Diisopropylnaphthalene] (200 µM)	10.1 ± 1.7
C=CC(=O)OCCn1c(=O)n(CCOC(=O)C=C)c(=O)n(CCOC(=O)C=C)c1=O (10 µM)	3.33 ± 5.3
Cn1sccc1=O [2-Methyl-4-isothiazolin-3-one hydrochloride] (10 µM)	-19.5 ± 27
NC(=O)n1c(O)c(C(=O)c2cccs2)c2cc(Cl)ccc21 [Tenidap*] (200 µM)	157 ± 35
O=[N+]([O-])c1cc(Cl)c(Cl)c(Cl)c1Cl [2,3,4,5-Tetrachloronitrobenzene] (10 µM)	-4.73 ± 2.7
